Reference: PubChem BioAssay (NCATS)
Inconclusive results are not listed. The source made the active and inactive calls. Calls follow the shape of the dose curve; as a rule, active = well fitted inhibition curve with a large enough effect; inconclusive = small, poorly fitted or top-dose-only effect; inactive = flat fitted curve, though single readings scatter.

system: W2; assay: qHTS profiling for inhibitors of Plasmodium falciparum proliferation (AID 504749); also: nearly all actives have a fitted effect of over 60% in size; settings: P. falciparum in erythrocytes, SYBR Green DNA, 72 h; series mostly up to 28.7 µM
How it was run: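 SYBR Green fluorescence of parasite DNA, read after lysis and overnight dark incubation, measured growth over 72 h in erythrocyte culture at 0.3% parasitemia and 2.5% hematocrit. Data normalised to DMSO and 0.29 uM artemisinin, with plate-drift correction.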
Potency is read from the fitted curve at half-maximal effect.

Potency, inactive:
CCCCCCCCCCCCCCCC(=O)OC[C@H](O)[C@H]1OC[C@@H](O)[C@@H]1O
C[C@H]1OC(OC2C(O)[C@@H](O)C(OC3C(O)[C@@H](O)C(O)O[C@@H]3CO)O[C@@H]2CO)[C@H](O)C(O)C1N[C@H]1C=C(CO)[C@@H](O)[C@H](O)C1O (stereo partly drawn)
CC(=O)N[C@H]1[C@H](O[C@@H]2c3ccc(c(Cl)c3)Oc3cc4cc(c3O[C@@H]3O[C@H](CO)[C@@H](O)[C@H](O)C3C)Oc3ccc(cc3Cl)C[C@H]3NC(=O)[C@@H](N)c5ccc(O)c(c5)Oc5cc(O)cc(c5)[C@H](NC3=O)C(=O)N[C@H]4C(=O)N[C@H]3C(=O)N[C@@H]2C(=O)N[C@@H](C(=O)O)c2cc(O)cc(O[C@H]4O[C@H](CO)[C@@H](O)C(O)[C@@H]4O)c2-c2cc3ccc2O)O[C@H](CO)[C@@H](O)[C@@H]1O (stereo partly drawn)
NC(=O)c1ncn(C2OC(CO)C(O)C2O)c1N (stereo not drawn)
CC1(Cn2ccnn2)[C@H](C(=O)O)N2C(=O)C[C@H]2S1(=O)=O (stereo partly drawn)
OCCN1CC(O)C(O)C(O)C1CO (stereo not drawn)
O=C(OC[C@@H]1O[C@@](O)(COC(=O)c2cccnc2)[C@H](OC(=O)c2cccnc2)[C@H]1OC(=O)c1cccnc1)c1cccnc1
O=[N+]([O-])O[C@H]1CO[C@H]2[C@@H]1OC[C@H]2O
COc1cccc(OC)c1C(=O)NC1C(=O)N2C1SC(C)(C)C2C(=O)O (stereo not drawn)
NC[C@@H]1O[C@H](OC2[C@@H](CO)O[C@@H](OC3[C@H](O)[C@H](N)C[C@H](N)[C@H]3OC3O[C@H](CO)[C@@H](O)[C@H](O)[C@@H]3N)[C@H]2O)C(N)[C@H](O)[C@@H]1O (stereo partly drawn)
Cc1ccc(S(=O)(=O)NC(=O)NC(C)Cc2ccccc2)cc1 (stereo not drawn)
OCCOC[C@H]1O[C@H](OCCO)[C@H](OCCO)[C@@H](OCCO)[C@@H]1OCCO (tested in a mixture with another compound)
C[S+](C)CC[C@H](N)C(=O)O
CC[C@@H]1/C=C(\C)C[C@H](C)C[C@H](OC)[C@H]2O[C@@](O)(C(=O)C(=O)N3CCCC[C@H]3C(=O)O[C@H](/C(C)=C/[C@@H]3CC[C@H](Cl)[C@H](OC)C3)[C@H](C)[C@@H](O)CC1=O)[C@H](C)C[C@@H]2OC
NC(=O)C1CC2(NC(=O)NC2=O)c2cc(F)ccc2O1 (stereo not drawn)
CN1[C@@H]2CC[C@@H]1CC(OC(=O)[C@H](CO)c1ccccc1)C2 (stereo partly drawn)
CCCCCCCCCCCC(=O)OCC(O)C1OCC(O)C1O (stereo not drawn)
O=C1C(I)=CC(=C(c2cc(I)c(O)c(I)c2)c2ccccc2C(=O)O)C=C1I
NC(=O)NC(CCC(=O)O)C(=O)O (stereo not drawn)
CC(=O)OCC(=O)[C@@]1(O)CCC2C3C[C@H](C)C4=CC(=O)C=CC4(C)C3C(O)CC21C (stereo partly drawn)
CC1(C)C2CC[C@]1(C)[C@@H](O)C2
OCC1O[C@H](Oc2ccc(O)cc2)C(O)C(O)C1O (stereo partly drawn)
Nc1nc(F)nc2c1ncn2[C@@H]1O[C@H](CO)[C@@H](O)[C@H]1O
CC1OC(OC2CCC3(C)C(CCC4C3CC(O)C3(C)C(C5=CC(=O)OC5)CCC43O)C2)CC(O)C1OC1CC(O)C(OC2CC(O)C(OC3OC(CO)C(O)C(O)C3O)C(C)O2)C(C)O1 (stereo not drawn)
CC1OC(OCC2OC(Oc3c(-c4ccc(OCCO)c(OCCO)c4)oc4cc(OCCO)cc(O)c4c3=O)C(O)C(O)C2O)[C@@H](O)C(O)C1O (stereo partly drawn)

Potency, active:
CCCCC(=O)OCC(=O)[C@]1(O)Cc2c(O)c3c(c(O)c2[C@H](OC2CC(NC(=O)C(F)(F)F)C(O)C(C)O2)C1)C(=O)c1c(OC)cccc1C3=O (stereo partly drawn) 1510 nM
C[C@H]1[C@@H](OC(=O)CCC(=O)O)OC2OC3(C)CC[C@H]4[C@H](C)CC[C@@H]1[C@@]24OO3 (stereo partly drawn) 1.9 nM
COc1cc2c(cc1O)CCN[C@@]21CS[C@H]2c3c(OC(C)=O)c(C)c4c(c3C(COC1=O)N1C2C2c3c(cc(C)c(OC)c3O)CC([C@@H]1O)N2C)OCO4 (stereo partly drawn) 0.4 nM
C[n+]1c2cc(N)ccc2cc2ccc(N)cc21 757 nM
CC[C@@]1(O)C[C@H](O[C@H]2C[C@@H](N(C)C)[C@@H](O[C@H]3C[C@@H](O)[C@@H](O[C@H]4CCC(=O)[C@@H](C)O4)[C@@H](C)O3)[C@@H](C)O2)c2c(cc3c(c2O)C(=O)c2c(O)cccc2C3=O)[C@H]1C(=O)OC 151 nM
C/C1=C2/[N-]C(C(CC(N)=O)[C@@]2(C)CCC(=O)NCC(C)OP(=O)([O-])O[C@H]2[C@@H](O)[C@@H](n3cnc4cc(C)c(C)cc43)O[C@@H]2CO)[C@]2(C)N=C(/C(C)=C3N=C(/C=C4N=C1C(CCC(N)=O)C\4(C)C)[C@@H](CCC(N)=O)[C@]\3(C)CC(N)=O)[C@@H](CCC(N)=O)[C@]2(C)CC(N)=O.CC(=O)O.[Co] (stereo partly drawn) 601 nM
COC1CC2CCC(C)[C@](O)(O2)C(=O)C(=O)N2CCCCC2C(=O)OC(C(C)CC2CCC(O)C(OC)C2)CC(=O)C(C)/C=C(/C)C(O)C(OC)C(=O)C(C)CC(C)C=CC=C/C=C\1C (stereo partly drawn) 675 nM
CN[C@H](C)CCC=C(C)C 47.8 nM
